Structures are written as SMILES. About 20 (2%) of roughly 1,200 compounds were called active. Where a call stands in place of a potency, no number is given. Inconclusive results (about 23%) are left out. Calls follow the shape of the dose curve; as a rule, active = well fitted inhibition curve with a large enough effect; inconclusive = small, poorly fitted or top-dose-only effect; inactive = no such curve, though single readings can be large or run the other way. The sample as a whole holds a higher share of actives than the screen did.
Potency is read from the fitted curve at half-maximal effect.

Transcriptional regulator ERG (Homo sapiens), sequence (P11308 whole entry, looked up, the tested form may be a part): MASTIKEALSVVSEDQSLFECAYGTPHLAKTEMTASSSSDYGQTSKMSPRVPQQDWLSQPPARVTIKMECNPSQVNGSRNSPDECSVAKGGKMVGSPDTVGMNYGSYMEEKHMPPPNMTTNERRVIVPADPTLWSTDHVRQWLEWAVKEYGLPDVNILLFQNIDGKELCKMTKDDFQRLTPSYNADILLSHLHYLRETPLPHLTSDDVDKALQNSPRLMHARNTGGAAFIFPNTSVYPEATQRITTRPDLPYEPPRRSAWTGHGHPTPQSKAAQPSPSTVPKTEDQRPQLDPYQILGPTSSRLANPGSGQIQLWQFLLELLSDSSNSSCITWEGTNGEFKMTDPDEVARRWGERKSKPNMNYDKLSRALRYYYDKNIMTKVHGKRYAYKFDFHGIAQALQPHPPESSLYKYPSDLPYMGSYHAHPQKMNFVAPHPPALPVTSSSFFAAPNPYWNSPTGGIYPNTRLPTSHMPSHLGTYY

The target in the assay is Transcriptional regulator ERG (Homo sapiens) (UniProt P11308). Put plainly: qHTS for Small Molecule Inhibitors of the ERG Ets/DNA interaction: HTRF assay against cherry picks. Conditions: His-ERG Ets domain with biotin-DNA; series mostly up to 154 µM. The source says:
The Ets family of proteins is a family of ~30 conserved transcription factors defined by the presence of an ~85 amino acid domain referred to as the Ets domain, which mediates sequence-specific DNA binding to a core DNA element GGAA/T.The Ets family member ERG has been linked to several neoplasms. […] More extensive studies of the effects of over-expression of ERG in prostate cells have recently been carried out and have shown that over-expression of ERG results in increased invasion. […] We will carry out a high throughout screen to identify inhibitors of the interaction between ERG and DNA using a fluorescence polarization (FP) assay with a His-tagged ERG Ets domain and fluorescently-labeled DNA probes to develop small molecule inhibitors of this interaction as probes to test this hypothesis and lay the groundwork for the development of targeted therapies against ERG. This is the counterscreen against the cherry picks. NIH Molecular Libraries Probe Production Network [MLPCN] NIH Chemical Genomics Center [NCGC] Grant: NS066464 PI Name: John Bushweller, University of Virgina
2 ul of protein solution (200 nM ERG domain in 300mM KCl, 50mM Tris-HCl, 1mM EDTA, 1mM DTT, pH 7.5); 20 nl Control plate and compound library plate; 2 ul of 200 nM biotin-DNA; incubate for 10 min at RT; 1 ul of anti-His antibody conjugated to the long-life fluorescent cryptate donner […] (5ng/ul) and streptavidin conjugated to the acceptor compound […] (0.2 ng/ul) mix; incubate 10 min and measure FRET (Excitation = 320 nm, Emission = 615, 665 nm).
As to `Nc1ccc2nonc2c1[N+](=O)[O-]`, the Potency was 50.1 µM (active).

For `C=C1C2C[C@@]3([C@@H]1O)[C@@H](C[C@@H]2O)[C@@]12C4[C@@H]3C[C@@H]1[C@@](C)(CC[C@@H]2O)CN4CC`, the Potency result was “inactive”.

As for `CC(=O)C1(c2ccccc2)CCN(C(=O)C2CCC(=O)N(CCc3cccc(F)c3)C2)CC1` (stereo not given), the Potency result is “inactive”.

With `C[N+]1(C)[C@@H]2CC[C@H]1CC(OC(=O)C(CO)c1ccccc1)C2` (stereo not given in full), the Potency entry was “inactive”.

Turning to `CN1[C@@H]2CCC[C@H]1CC(=O)C2`, the Potency entry was “inactive”.

(Values after PubChem BioAssay AID651804 (National Center for Advancing Translational Sciences (NCATS), 2012).)
